Source: PubChem BioAssay AID720526 (National Center for Advancing Translational Sciences (NCATS), 2013)
Results filed as inconclusive are left out. Values without a mark were called inactive. Activity calls are given as the source filed them. The call rests on the fitted dose curve; in most records, active means well fitted activation curve with a large enough effect; inconclusive means small, poorly fitted or top-dose-only effect; inactive means no such curve, though single readings can be large or run the other way.

assay: qHTS Assay for NPC1 Promoter Activators: Hit Validation Using Renila Luciferase Read-Out for NPC1; details: Huh7 NPC1 promoter-luciferase reporter, luminescence, 24 h; series mostly up to 76.9 µM; activity change, positive = activation: at the top concentration; on activity change, positive = activation: % of control where 0% means no effect
Method in brief: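 Huh7 cells stably carrying NPC promoter-luciferase reporter, exposed to compound for 24 h at 37 deg C. Luminescence read 10 min after adding luciferase detection reagent at room temperature.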
Potency means the concentration at half of the fitted maximal effect.

| SMILES | activity change, positive = activation [%] | Potency |
| --- | --- | --- |
| O=C(Nc1ccc(-c2nc3cccnc3s2)cc1)c1ccc(Cl)nc1 | 1.87 |  |
| C=CCn1c(C)nnc1SCC(=O)Nc1nccs1 | 6.19 |  |
| COC(=O)c1ccccc1NC(=O)c1cc(-c2cccs2)on1 | 20.1 |  |
| CC(=O)Nc1ccc(-c2csc(Nc3ncccn3)n2)cc1 | 4.37 |  |
| O=C(CCc1cccc(Cl)c1)NC1CCCN(Cc2ccccc2F)C1 (stereo not given) | 8.73 |  |
| CCCOP(=O)(c1ccc(N(C)C)cc1)C(O)c1cccnc1 (stereo not given) | 5.33 |  |
| Cc1nc(SCC(=O)NC(=O)NC(C)(C)C)nc(C)c1C | -0.535 |  |
| CCOC(=O)c1ccccc1NC(=O)CSc1nnc(Cc2cccn2C)n1-c1ccc(F)cc1 |  | 46.3 µM (active) |
| Cc1cccc(C)c1NC(=O)Nc1cccs1 | -0.0994 |  |
| Cc1cccc(N2CCN(C(=S)c3ccccc3)CC2)c1 | 9 |  |
| COC(=O)c1sccc1NC(=S)OC | 5.09 |  |
| Nc1c(N(CCO)C(=O)/C=C/c2ccco2)c(=O)[nH]c(=O)n1Cc1ccccc1 | 13.3 |  |
| COc1ccccc1OCCCC(=O)NCc1ccco1 | 6.95 |  |
| O=C(O)C1=CC[C@@H](c2ccc(Cl)cc2)N(S(=O)(=O)c2ccc(Cl)cc2)[C@H]1c1ccccc1 |  | 14.6 µM (active) |
| CCc1cc(C(=O)Nc2ccccc2)cs1 | -45.1 |  |
| Cc1c(C(O)CN2CCN(Cc3ccc4c(c3)OCO4)CC2)c2ccccc2n1C (stereo not given) | 13.3 |  |
| C=CCOC(=O)N1CCN(c2cccc(C(F)(F)F)c2)CC1 | -3.15 |  |
| COc1ccc(C(c2nnnn2CCc2ccccc2)N2CCN(C3CCCC3)CC2)cc1 (stereo not given) |  | 13 µM (active) |
| COc1ccc(NC(=O)CSc2ccc([N+](=O)[O-])cc2)cc1S(=O)(=O)N1CCOCC1 | 7.39 |  |
| Cc1noc(/C=C/N(C)C)c1S(=O)(=O)N1CCCC(C(=O)N2CCCCC2)C1 (stereo not given) | 10.9 |  |
